Data as given in PubChem BioAssay AID1159580 (chemical genetic matrix, 2015).
Where “and” joins values, the source holds several entries; their conditions need not be identical. Identical values can stand only once. Out of some 5,500 compounds screened, about 2,000 (36%) were called active. Inconclusive results (about 18%) are left out. Rule as the data show it: active = normalized growth mostly below about 0.91 (no sharp cut-off); inconclusive = no clear call, values can overlap the other calls; inactive = mostly above about 0.92. Some of the results follow.

Experiment: chemical genetic growth profiling, strain panel (AID 1159580);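 also: tested at 20 µM; growth read once vehicle control cultures reached saturation at 30 °C; 1 = growth at the plate median or of vehicle wells; lower values mean less growth of the strain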
Conditions: S. cerevisiae deletion strains, growth OD

Measured: normalized growth

Cn1c(=O)c2c(ncn2C)n(C)c1=O
inactive: locus YAL013W, strain DEP1, active compounds read low 0.997 | locus YAL021C, strain ccr4, active compounds read low 1.01 | locus YAL026C, strain drs2, active compounds read low 0.975 | locus YAL030W, strain snc1, active compounds read low 0.97 | locus YAL040C, strain CLN3, active compounds read low 1.02 | locus YBL061C, strain skt5, active compounds read low 0.962 | locus YBR009C, strain hhf1, active compounds read low 0.94 | locus YBR021W, strain FUR4, active compounds read low 1.01 | locus YBR023C, strain chs3, active compounds read low 0.978 | locus YBR171W, strain sec66, active compounds read low 0.94 | locus YBR229C, strain ROT2, active compounds read low 0.998 | locus YBR231C, strain swc5, active compounds read low 0.989 | locus YBR279W, strain paf1, active compounds read low 0.982 | locus YCL011C, strain gbp2, active compounds read low 0.922 | locus YCL016C, strain dcc1, active compounds read low 0.936 | locus YCL029C, strain bik1, active compounds read low 1.02 | locus YCL061C, strain MRC1 (second series), active compounds read low 1.01 | locus YCL061C, strain MRC1, active compounds read low 0.98 | locus YCL069W, strain vba3, active compounds read low 0.973 | locus YCR088W, strain abp1, active compounds read low 0.983 | locus YDL005C, strain med2, active compounds read low 0.99 | locus YDL035C, strain GPR1, active compounds read low 1.02 | locus YDL040C, strain nat1, active compounds read low 0.987 | locus YDL074C, strain BRE1, active compounds read low 1.03 | locus YDL101C, strain DUN1, active compounds read low 0.999 | locus YDL134C, strain PPH21, active compounds read low 0.992 | locus YDL185W, strain tfp1, active compounds read low 1.02 | locus YDL192W, strain arf1, active compounds read low 1 | locus YDR001C, strain nth1, active compounds read low 0.966 | locus YDR069C, strain doa4, active compounds read low 0.961 | locus YDR101C, strain arx1, active compounds read low 1.04 | locus YDR137W, strain rgp1, active compounds read low 0.943 | locus YDR150W, strain NUM1, active compounds read low 0.998 | locus YDR159W, strain sac3, active compounds read low 0.961 | locus YDR162C, strain NBP2, active compounds read low 0.998 | locus YDR195W, strain ref2 0.99 | locus YDR297W, strain sur2, active compounds read low 0.98 | locus YDR318W, strain mcm21, active compounds read low 0.99 | locus YDR334W, strain swr1, active compounds read low 0.914 | locus YDR335W, strain msn5, active compounds read low 0.969 | locus YDR363W, strain ESC2, active compounds read low 0.985 | locus YDR388W, active compounds read low 1 | locus YDR392W, strain spt3, active compounds read low 0.942 | locus YDR502C, strain sam2, active compounds read low 1.01 | locus YEL003W, strain gim4, active compounds read low 0.979 | locus YEL037C, strain rad23, active compounds read low 0.972 | locus YEL061C, strain CIN8 (second series), active compounds read low 0.977 | locus YEL061C, strain CIN8, active compounds read low 0.996 | locus YER002W, strain NOP16, active compounds read low 1.01 | locus YER015W, strain faa2, active compounds read low 0.971 | locus YER016W, strain bim1, active compounds read low 0.948 | locus YER110C, active compounds read low 1.01 | locus YER111C, strain swi4, active compounds read low 0.949 | locus YER155C, strain BEM2 (second series), active compounds read low 1 | locus YER155C, strain BEM2, active compounds read low 0.994 | locus YER167W, strain BCK2, active compounds read low 1 | locus YFR010W, strain ubp6, active compounds read low 0.96 | locus YGL078C, strain dbp3, active compounds read low 1.02 | locus YGL086W, strain mad1, active compounds read low 1.01 | locus YGL167C, strain pmr1, active compounds read low 0.945 | locus YGL173C, strain kem1, active compounds read low 0.938 | locus YGL227W, strain vid30, active compounds read low 0.97 | locus YGL240W, strain doc1, active compounds read low 0.987 | locus YGL248W, strain PDE1, active compounds read low 1 | locus YGL253W, strain hxk2, active compounds read low 0.982 | locus YGR078C, strain PAC10, active compounds read low 0.995 and 0.992 | locus YGR135W, strain pre9, active compounds read low 0.999 | locus YGR229C, strain SMI1, active compounds read low 0.995 | locus YGR252W, strain gcn5, active compounds read low 1.01 | locus YHR013C, strain ard1, active compounds read low 0.947 | locus YHR027C, strain rpn1, active compounds read low 0.932 | locus YHR030C, strain SLT2, active compounds read low 1 and 1.02 | locus YHR079C, strain IRE1 (second series), active compounds read low 1.01 | locus YHR079C, strain IRE1, active compounds read low 0.993 | locus YHR094C, strain hxt1, active compounds read low 1.01 | locus YHR129C, strain ARP1, active compounds read low 0.996 | locus YHR142W, strain chs7, active compounds read low 0.899 | locus YHR200W, strain rpn10, active compounds read low 1.02 | locus YIL066C, strain RNR3, active compounds read low 1.01 | locus YIL073C, strain SPO22, active compounds read low 1.04 | locus YIL125W, strain kgd1, active compounds read low 1.01 | locus YIR030C, strain dcg1, active compounds read low 0.999 | locus YJL092W, strain hpr5, active compounds read low 0.956 | locus YJL095W, strain BCK1 (second series), active compounds read low 0.967 | locus YJL095W, strain BCK1, active compounds read low 0.985 and 1.04 | locus YJL115W, strain asf1, active compounds read low 0.939 | locus YJL129C, strain trk1, active compounds read low 0.95 | locus YJL134W, strain LCB3, active compounds read low 1 | locus YJL154C, strain vps35, active compounds read low 0.976 | locus YJL164C, strain tpk1, active compounds read low 0.964 | locus YJL166W, strain qcr8, active compounds read low 0.977 | locus YJL168C, strain set2, active compounds read low 0.997 | locus YJL187C, strain SWE1 (second series), active compounds read low 1.01 | locus YJL187C, strain SWE1, active compounds read low 0.966
